Reference: PubChem BioAssay AID2094 (Broad Institute, 2009)
The campaign covered roughly 300,000 compounds. About 1,200 (0.4%) were called active. The entries come from a sample that favours actives as a whole. Values without a mark were called inactive. Cut-off read from the data, not from the text of the source: active = activity change below about -75% (passing the limit was not always enough); inconclusive = no clear call, values can overlap the other calls.

assay: modulation of AI-2 quorum-sensing luminescence – JMH597 strain, luminescence/OD600 ratio, primary screen (AID 2094); conditions: Vibrio harveyi JMH597 AI-2 luminescence/OD600 ratio, 9 h; at 7.5 µM; active compounds read low; 0 = neutral-control median; strain lacks LuxN and CqsS sensors;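 note: luminescence divided by OD600 gain over 9 h not by final OD600 alone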

SMILES | activity change
CCN(C(=O)COc1cccnc1[N+](=O)[O-])C1CCS(=O)(=O)C1 (centres undefined) | 32.7%
Oc1c(Br)cc(/C=N/NC(=S)NCC2CCCO2)cc1Br (centres undefined) | 46.7%
CN(C)S(=O)(=O)N1CCC(Oc2cccc(C(=O)NCCCC3CCCC3)c2)CC1 | 1.44%
COc1ccccc1/C=C/C=N/n1c(-c2ccc(Cl)cc2Cl)n[nH]c1=S | -0.967%
CCCc1ccc(OCC(=O)NNC(=S)NC(=O)c2ccco2)cc1 | -5.63%
COc1cc(C(=O)NCc2ccncc2)cc(Br)c1OCc1ccccc1 | 36.8%
C=CCSc1nsc(NC(=O)Nc2cccc(C(C)=O)c2)n1 | -85% (active)
O=C(Nc1cccnc1)c1cccc(S(=O)(=O)N2CCCC2)c1 | 6.26%
S=C(NCc1ccc(Cl)cc1)NC1CCCCC1 | -86.1% (active)
Cc1nnc(NC(=O)/C=C/c2ccco2)s1 | 12.9%
CC(C)(C)OC(=O)CNC(=O)c1[nH]cnc1C(=O)N[C@@H](Cc1ccccc1)C(=O)OCc1ccccc1 | 20.9%
O=C(/C=C/c1ccco1)Nc1ccc(Oc2ccccc2)cc1 | -83.2% (active)
Cc1nn(CC(=O)Nc2ccc(F)cc2)c(=O)c2ccccc12 | -95.2% (active)
Cc1nnc(N/N=C/c2ccccn2)[nH]c1=O | -29.7%
Cc1cccc(OCCC(=O)Nc2ccccc2C(N)=O)c1 | 11.3%
CC(Oc1ccc(-c2ccccc2)c(F)c1)c1ccn(S(=O)(=O)c2cccc3ccccc23)n1 (centres undefined) | 27.1%
O=C1COc2ccc(S(=O)(=O)NCCc3ccc(Cl)cc3)cc2N1 | -21.2%
N#CCSc1nc(-c2ccccc2)nc2ccc(F)cc12 | 12.5%
CC(=O)c1cccc(OCc2cc(C(=O)NC(C)Cc3cccnc3)no2)c1 (centres undefined) | -85.8% (active)
CC1CCN(C(=O)Cn2nnnc2CN2CCOCC2)CC1 | 8%

SMILES | activity change
CN(C)S(=O)(=O)c1ccc(Oc2ccc(S(=O)(=O)N(C)C)cc2)cc1 | -86.2% (active)
O=C(Cn1nc(C(=O)O)c2ccccc2c1=O)Nc1ccc(F)cc1 | 18.2%
CC12CCC(=O)N1C(C(=O)NCCN1C(=O)S/C(=C\c3ccccc3F)C1=O)CS2 (centres undefined) | 17%
O=C(COc1ccc([N+](=O)[O-])cc1)Nc1ccc(N2CCCC2)cc1 | 44.5%
O=C(NC(=S)NC1CCCCC1)c1ccc(Cl)cc1 | 6.82%
Cc1cccc(CCNS(=O)(=O)c2ccc3c(c2)NC(=O)CO3)c1 | -59.5%
CCN(CC(=O)Nc1cccc(S(=O)(=O)N2CCCCC2)c1)Cc1ccccc1 | 24.8%
O=C(O)CCc1cccnc1 | 7.07%
Cc1cc(C)cc(NC(=O)COC(=O)c2cc(C)oc2C)c1 | -17%
CCCc1cc(=O)oc2c(C)c(OC(C)C(=O)NCC(O)c3ccccc3)ccc12 (centres undefined) | 23.7%
O=C(NC1CCCCC1)c1ccc(-c2ccc(Cl)cc2)o1 | 2.19%
O=C(O)c1c(NC(=O)N2CCCC2)sc2c1CCCC2 | 6.56%
COc1cccc(NC(=O)NCc2ccc(F)cc2)c1 | -88.7% (active)
CC(=O)c1ccc2c(c1)OCCOCCOc1ccc(C(C)=O)cc1OCCOCCO2 | 17.9%
CCCCCCC(O)(CCN1CCCCC1)c1ccccc1 (centres undefined) | 20%
O=C(Nc1ccccc1)c1ccco1 | 10.6%
CCOc1ccc(NC(=O)CC(Cc2ccc(Cl)cc2)C(=O)O)cc1 (centres undefined) | -20.6%
Cc1ccccc1C(=O)Nc1ccc(N2CCCCCC2)cc1 | -80.7% (active)
O=S(=O)(Nc1ccccn1)c1cccc(S(=O)(=O)c2ccc(Cl)cc2)c1 | 3.88%
COc1cccc(C(=O)NC(=O)Nc2nc(C)cc(C(F)(F)F)n2)c1 | 11%

SMILES | activity change
CN(Cc1cnccn1)C(=O)c1cc(COc2cccc(C(F)(F)F)c2)on1 | -92.5% (active)
CC(=O)c1nn(-c2ccc(C)cc2)cc1C(=O)c1cccc(Br)c1 | 14.3%
O=C(NNC(=S)Nc1ccc(F)cc1)[C@H]1C[C@@H]1c1ccccc1 | -11.8%
COc1ccccc1NC(=O)COC(=O)Cc1ccc(S(=O)(=O)N2CCCCC2)s1 | 2.99%
COc1ccc(C)cc1N(CC(=O)NC(C)c1ccccc1)S(C)(=O)=O (centres undefined) | 17.3%
COc1cccc(NC(=O)COc2cc(C)cc3oc(=O)cc(C)c23)c1 | 15.1%
O=C(/C=C/c1ccc(F)cc1)NC(=S)NNC(=O)c1cccnc1 | -112% (active)
Cc1cc(C)nc(N/N=C/c2ccncc2)n1 | 10.7%
O=c1c2ccccc2c(-c2ccc(Br)cc2)nn1Cc1ccccc1 | 41.9%
O=c1c2sccc2nc(SCc2cc(=O)n3ccccc3n2)n1-c1ccc(Br)cc1 | 19.6%
COCC(=O)N1CCCC(C(=O)c2ccc(C(F)(F)F)cc2)C1 (centres undefined) | 13.4%
Cc1ccc(NS(=O)(=O)c2cc3c(cc2C)NC(=O)CO3)cc1 | 20.3%
O=C(CCC(=O)c1cccs1)NC1CCCCCC1 | -7.35%
CC(=O)Nc1ccc(NS(=O)(=O)c2ccc3c(c2)NC(=O)CC(=O)N3)cc1 | 6.21%
O=C(Cc1cccs1)Nc1ccc([N+](=O)[O-])cc1 | 10.5%
O=C(CC1SC(=Nc2ccccc2)N(Cc2ccccn2)C1=O)Nc1cccc(Cl)c1 (centres undefined) | 3.68%
Cc1ccccc1OCC(=O)Nc1ccc2c(c1)ncn2C | 27.2%
O=C(/C=C/c1ccc2c(c1)OCCO2)c1ccc(O)cc1 | -84.5% (active)
O=C(Cc1ccc([N+](=O)[O-])cc1)Nc1ccc(C(=O)N2CCOCC2)cc1 | 31%
